According to PubChem BioAssay (EPA / NIEHS):
The source made the active and inactive calls. Rule for the calls: active = hit-call score of the fitted dose curve at least 0.9, where 1 is the maximum; inactive = score below 0.9.

Read-out: matrix metalloproteinase-10 (MMP10), MMP10 (gene 4319)
Experiment: LTEA_HepaRG_MMP10: Life Technologies and Expression Analysis (LTEA) Assay for matrix metalloproteinase-10 (MMP10) using HepaRG (AID 2283517)
Settings: mRNA level, 48 h; actives raise or lower the signal
Experimental: LTEA_HepaRG is a cell based, multiplexed-readout assay that uses HepaRG, a human liver cell line, with measurements taken at 48 hours after chemical dosing on a 96-well plate.LTEA_HepaRG_MMP10 is one of 102 assay component(s) measured in the LTEA HepaRG cell culture assay. It is a marker of Fibrosis.Data from the assay component LTEA_HepaRG_MMP10 was analyzed into 1 endpoint. This assay endpoint, LTEA_HepaRG_MMP10, was analyzed with bidirectional fitting relative to DMSO as the negative control and baseline of activity. Using a type of inducible reporter, measures of mRNA induction for gain or loss-of-signal activity can be used to understand regulation of transcription factor activity. To generalize the intended target to other relatable targets, this assay endpoint is annotated to the protease intended target family, where the subfamily is matrix metalloproteinase.
A total of 1060 chemcials from the ToxCast library were tested in eight-point concentration-response experiments. Cell culture and cytotoxicity assays were conducted at Thermo Fisher Scientific's Custom Services facility (Madison, WI). A single lot of human HepaRG cells (Thermo Fisher Scientific, Frederick, MD) was used for the cell culture experiments. 96-well format collagen type I coated plates of human HepaRG cells were prepared using established methods. Briefly, cryopreserved HepaRG cells were thawed, plated at a density of approximately 100,000 cells/well in HepaRG Thaw, Plate, and General Purpose media (HPRG770, Thermo Fisher Scientific), and incubated for 48 hours. 0.5% DMSO was selected as vehicle control to balance the requisite need of DMSO in HepaRG cultures to maintain differentiation (for example, baseline metabolism, proportions of hepatocytes vs. cholangiocytes), while enabling further hepatic receptor pathway activation (for example, PXR and CAR) in response to chemical exposure. 48 hours after plating, the culture medium was replaced with HepaRG Serum-Free Incudtion Media. Cells were exposed to each test chemical in duplicate and maintained in CO2 incubators for another 48 hours. Chemical plates were thawed to room temperature and 200x concentrations of treatment groups were prepared. 8-point conentration-reponse curves were made with the highest exposure at 100 uM, followed by half-log dilutions, all in 0.5% DMSO. Each test plate contained variouse controls, induction positive controls (1mM phenobarbital), cytotoxicity positive controls ([…] aflatoxin B1), vehicle controls (0.5% DMSO), and total lysis controls (0.5% DMSO). Cell morphology images were taken using an Essen IncuCyte FLR automated microscope, with six 96-well plates imaged in about 24 minutes. Images were captured and exported and JPEG files. Spent culture media was transfered to black-well plates for the LDH assay, and remaining media was sorted at -80 C for later use. Cells were treated with RLT buffer and frozen until shipped for gene expression analysis. Total RNA was isolated from the cell suspension in 75 uL of Buffer RLT (Qiagen, Germantown, MD 20874) by Quintiles/Expression Analysis (Durham, NC) using a custom isolation procedure. Total RNA from each plate well was transferred to a preamplification plate. Fluidigm's 96.96 Dynamic ArrayTM (Fluidigm, Amsterdam, the Netherlands) technology was used for gene expression analyses by quantitative reverse transcription polymerase chain reaction (qRT-PCR, performed by Quintiles/Expression Analysis, Durham, NC)89. Standard TaqManTM Assays (Applied Biosystems/ThermoFisher Scientific, Foster City, CA) were used to assess the expression of 93 genes selected based on their selectivity and sensitivity to important hepatic receptors known to be modulated by environmental chemicals; importance in human hepatocyte functionality; and hepatotoxicity. […]

Row | Compound | outcome | AC50
1 | OCc1ccccc1 | inactive | –
2 | OCC(CO)(CO)CO | inactive | –
3 | COCc1nnc(-c2ccc[n+]([O-])c2)n1-c1c(Cl)c(Cl)cc2[nH]c(=O)c(=O)[nH]c12 | inactive | –
4 | O=c1[nH]cnc2c1ncn2[C@H]1CC[C@@H](CO)O1 | inactive | –
5 | C=CN1CCCC1=O | inactive | –
6 | NNC(=O)c1ccncc1 | inactive | –
7 | OC[C@H]1O[C@@](CO)(O[C@H]2O[C@H](CO)[C@@H](O)[C@H](O)[C@H]2O)[C@@H](O)[C@@H]1O | inactive | –
8 | CCN(CC)C(=S)SSC(=S)N(CC)CC | inactive | –
9 | CCCCCCCC1CCC(=O)O1 (stereo not given) | inactive | –
10 | CCCCCCCCCCCCCCO | inactive | –
11 | OC(Cn1cncn1)(Cn1cncn1)c1ccc(F)cc1F | inactive | –
12 | Cn1c(=O)c2[nH]cnc2n(C)c1=O | inactive | –
13 | CCn1nc(C)c2c1C(=O)NCC(c1ccc(O)cc1)=N2 | inactive | –
14 | CC(C)CCCCCCOC(=O)C1CCCCC1C(=O)OCCCCCCC(C)C (stereo not given) | inactive | –
15 | c1ccc2c(c1)-c1cccc3c1c-2cc1ccccc13 | inactive | –
16 | C[C@]12C=CC(=O)C=C1CC[C@H]1[C@@H]3C[C@@H](O)[C@](O)(C(=O)CO)[C@@]3(C)C[C@H](O)[C@@]12F | inactive | –
17 | c1ccc(C(O[C@@H]2CCCN(CCc3ccc4c(c3)OCO4)C2)c2ccccc2)cc1 | inactive | –
18 | CC(C)C(=O)Nc1ccc([N+](=O)[O-])c(C(F)(F)F)c1 | – | 50 µM (active)
19 | CCCCCCCCN(C)C | inactive | –
20 | COS(C)(=O)=O | inactive | –

Row | Compound | outcome | AC50
21 | CCCCOC(=O)c1ccccc1 | inactive | –
22 | c1ccc2cc3ccccc3cc2c1 | inactive | –
23 | CCc1cccc(CC)c1N | inactive | –
24 | CCCCCCCCCCCCCCCCOS(=O)(=O)O | inactive | –
25 | NC(=O)N(O)[C@@H]1COc2cc(OCc3ccccc3)ccc21 | inactive | –
26 | O=C(NO)C1(NS(=O)(=O)c2ccc(Oc3ccc(F)cc3)cc2)CCOCC1 | inactive | –
27 | CC(=O)c1ccccc1 | inactive | –
28 | O=C(O)[C@H](O)[C@@H](O)C(=O)O | inactive | –
29 | Cn1cc[nH]c1=S | inactive | –
30 | OCCNCCO | inactive | –
31 | NC(N)=O | inactive | –
32 | CCCCCCCCCC | inactive | –
33 | O=C(O)c1ccc2c(c1)nc(C(=O)NC1CCN(C3CC3)CC1)n2Cc1cc(-c2ccc(Cl)s2)on1 | inactive | –
34 | O=C1CN(N=Cc2ccc([N+](=O)[O-])o2)C(=O)N1 | inactive | –
35 | CCCCN1C(=O)[C@@H]([C@H](O)C2CCCCC2)NC(=O)C12CCN(Cc1ccc(Oc3ccc(C(=O)O)cc3)cc1)CC2 | – | 11.9 µM (active)
36 | CCOc1ccc2[nH]cc(C(=O)NCc3ccccc3)c(=O)c2n1 | inactive | –
37 | CCCCCOC(C)=O | inactive | –
38 | Cc1ccc(S(=O)(=O)NC(=O)NN2CCCCCC2)cc1 | inactive | –
39 | COc1cc(C(C)C)c2c(c1)S(=O)(=O)N(COc1cc(=O)n3cccc(OCCN4CCCCC4)c3n1)C2=O | – | 21.1 µM (active)
40 | OC[C@H]1O[C@@H]2O[C@H]3[C@H](O)[C@@H](O)[C@@H](O[C@H]4[C@H](O)[C@@H](O)[C@@H](O[C@H]5[C@H](O)[C@@H](O)[C@@H](O[C@H]6[C@H](O)[C@@H](O)[C@@H](O[C@H]7[C@H](O)[C@@H](O)[C@@H](O[C@H]1[C@H](O)[C@H]2O)O[C@@H]7CO)O[C@@H]6CO)O[C@@H]5CO)O[C@@H]4CO)O[C@@H]3CO | inactive | –
